Measured values as given in PubChem BioAssay (Tox21).
Results filed as inconclusive are left out. Activity calls are given as the source filed them. Calls follow the shape of the dose curve; as a rule, active = well fitted curve in the direction sought with a large enough effect in the repeat runs; inconclusive = weak or mixed curves; inactive = no such curve, though single readings can be large; an effect the other way counts as inactive or inconclusive.

Experiments:
[1] = qHTS RealTime-Glo MT Cell Viability Assay in HEK293 cells - 16 hour (AID 1224872); also: potency is read from the fitted curve at half-maximal effect; nearly all actives have a fitted effect of over 50% in size
Outline: (§1)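 HEK293 cells were seeded at 600 cells/well together with NanoLuc luciferase and cell-permeant prosubstrate, preincubated 5 h at 37 C/5% CO2, then given compound in DMSO by pintool. Luminescence from viable-cell prosubstrate reduction was read repeatedly over 40 h.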

[2] = qHTS RealTime-Glo MT Cell Viability Assay in HEK293 cells - 40 hour (AID 1224874); conditions: RealTime-Glo luminescence; max response: hits give low values; also: potency is read from the fitted curve at half-maximal effect; nearly all actives have a fitted effect of over 50% in size
Outline: (§2)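 600 cells/well were plated with the nonlytic NanoLuc/prosubstrate reagent, pre-incubated 5 h, then given 23 nL of compound in DMSO. Incubation at 37 C for 40 h, with luminescence from viable-cell-reduced substrate read repeatedly from 0 h.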

[3] = A CellTox Green Cytotoxicity Assay to monitor cytotoxicity in HEK293 cells - 24 hour (AID 1224875); also: series mostly up to about 77 µM; nearly all actives have a fitted effect of over 45% in size
Outline: (§3)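 HEK293 cells, 600/well, were preincubated 5 hours and then exposed to compounds at 37 C for up to 40 hours. A cell-impermeant cyanine dye staining dead-cell DNA was read by fluorescence at 0, 8, 16, 24, 32 and 40 h time points.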

[4] = A CellTox Green Cytotoxicity Assay to monitor cytotoxicity in HepG2 cells - 24 hour (AID 1224878); also: nearly all actives have a fitted effect of over 45% in size; also: potency is read from the fitted curve at half-maximal effect
Outline: (§4)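 HepG2 cells, 600/well, preincubated 5 h with CellTox Green dye, then exposed to Tox21 compounds in DMSO at 37 C for up to 40 h. Dead-cell DNA fluorescence read at the indicated time point.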

[5] = A CellTox Green Cytotoxicity Assay to monitor cytotoxicity in HepG2 cells - 40 hour (AID 1224879); also: nearly all actives have a fitted effect of over 40% in size; also: potency is read from the fitted curve at half-maximal effect
Outline: as §4

[6] = qHTS RealTime-Glo MT Cell Viability Assay in HEK293 cells - 0 hour (AID 1224880); also: nearly all actives have a fitted effect of over 45% in size; also: potency is read from the fitted curve at half-maximal effect
Outline: as §2

[7] = A CellTox Green Cytotoxicity Assay to monitor cytotoxicity in HEK293 cells - 32 hour (AID 1224881); also: nearly all actives have a fitted effect of over 40% in size
Outline: as §3

[8] = A CellTox Green Cytotoxicity Assay to monitor cytotoxicity in HepG2 cells - 0 hour (AID 1224882); also: nearly all actives have a fitted effect of over 35% in size
Outline: as §4

[9] = A CellTox Green Cytotoxicity Assay to monitor cytotoxicity in HepG2 cells - 32 hour (AID 1224883); also: nearly all actives have a fitted effect of over 50% in size; also: potency is read from the fitted curve at half-maximal effect
Outline: as §4

[10] = A CellTox Green Cytotoxicity Assay to monitor cytotoxicity in HEK293 cells - 8 hour (AID 1224884); also: nearly all actives have a fitted effect of over 35% in size
Outline: as §3

[11] = qHTS RealTime-Glo MT Cell Viability Assay in HEK293 cells - 24 hour (AID 1224886); also: potency is read from the fitted curve at half-maximal effect; nearly all actives have a fitted effect of over 50% in size
Outline: as §1

[12] = qHTS RealTime-Glo MT Cell Viability Assay in HEK293 cells - 8 hour (AID 1224887); also: nearly all actives have a fitted effect of over 50% in size; also: potency is read from the fitted curve at half-maximal effect
Outline: as §2

[13] = A CellTox Green Cytotoxicity Assay to monitor cytotoxicity in HEK293 cells - 16 hour (AID 1224888); also: nearly all actives have a fitted effect of over 35% in size
Outline: as §3

[14] = qHTS RealTime-Glo MT Cell Viability Assay in HepG2 cells - 0 hour (AID 1224889); also: nearly all actives have a fitted effect of over 50% in size; also: potency is read from the fitted curve at half-maximal effect
Outline: (§5)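 HepG2 cells were seeded at 600 cells/well together with NanoLuc luciferase and a cell-permeant prosubstrate, preincubated 5 h at 37 C/5% CO2, then pin-dosed with compounds in DMSO. Nonlytic luminescence from viable cells was read at each time point.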

[15] = A CellTox Green Cytotoxicity Assay to monitor cytotoxicity in HepG2 cells - 8 hour (AID 1224890); also: nearly all actives have a fitted effect of over 45% in size
Outline: as §4

[16] = qHTS assay to identify small molecule antagonists of the estrogen receptor alpha (ER-alpha) signaling pathway using the BG1 cell line in the presence of 0.1 nM 17-beta-estradiol - cell viability counter screen (AID 1259241); also: nearly all actives have a fitted effect of over 40% in size
Outline: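 Viability in VM7Luc4E2 cells after 22 hr compound exposure under 0.1 nM 17beta-estradiol stimulation, by CellTiter-Fluor.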

[17] = qHTS RealTime-Glo MT Cell Viability Assay in HepG2 cells - 8 hour (AID 1224873); also: nearly all actives have a fitted effect of over 55% in size
Outline: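 Real-time viability: cells seeded at 600 per well together with NanoLuc and cell-permeant prosubstrate, compounds added after 5 h incubation. Luminescence tracked at 0, 8, 16, 24, 32 and 40 h of exposure.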

[18] = qHTS RealTime-Glo MT Cell Viability Assay in HepG2 cells - 32 hour (AID 1224877); also: nearly all actives have a fitted effect of over 55% in size
Outline: as §5

[19] = qHTS RealTime-Glo MT Cell Viability Assay in HepG2 cells - 16 hour (AID 1224885); also: nearly all actives have a fitted effect of over 50% in size
Outline: as §5

[20] = A CellTox Green Cytotoxicity Assay to monitor cytotoxicity in HepG2 cells - 16 hour (AID 1224876); also: nearly all actives have a fitted effect of over 45% in size
Outline: as §4

Measured: Potency

O=C(CCCN1CCN(c2ccc(F)cc2)CC1)NC1c2ccccc2CSc2ccccc21 (stereo not given)
active: [1] 19 µM | [2] 16.9 µM | [4] 23.9 µM | [5] 23.9 µM | [9] 23.9 µM | [11] 16.9 µM | [12] 19 µM
inactive: [3] | [6] | [7] | [8] | [10] | [13] | [14] | [15] | [16]

CCCCC(CC)C(=O)OCCOCCOCCOCCOC(=O)C(CC)CCCC (stereo not given)
inactive: [17] | [18] | [4] | [5] | [6] | [8] | [9] | [10] | [19] | [12] | [13] | [14] | [15]

CCOC(=O)N1CCC(n2c(=O)[nH]c3cc(Cl)ccc32)CC1
inactive: [17] | [3] | [18] | [4] | [5] | [6] | [7] | [8] | [9] | [10] | [19] | [13] | [14] | [15] | [16]

CCOC(=O)CC(=O)C(=O)OCC
active: [2] 43.6 µM
inactive: [17] | [3] | [20] | [18] | [4] | [5] | [6] | [7] | [8] | [9] | [10] | [19] | [12] | [13] | [14] | [15]

Oc1ccc(Nc2ccccc2)cc1
inactive: [20] | [18] | [4] | [5] | [8] | [9] | [10] | [13] | [15] | [16]
active: [1] 19.5 µM | [2] 19.5 µM | [11] 21.9 µM | [12] 17.4 µM

O=C(Nc1ccccc1)Nc1ccccc1
inactive: [17] | [3] | [18] | [4] | [6] | [7] | [8] | [9] | [10] | [19] | [13] | [14] | [15] | [16]

CC(=O)OCC(=O)[C@H]1CC[C@H]2[C@@H]3CCC4=CC(=O)CC[C@]4(C)[C@H]3CC[C@]12C
active: [6] 9.52 µM | [14] 3.01 µM
inactive: [17] | [3] | [20] | [18] | [4] | [5] | [8] | [9] | [10] | [19] | [13] | [15] | [16]

N#C/C(=C1\SCC(c2ccccc2Cl)S1)n1ccnc1 (stereo not given)
inactive: [17] | [3] | [20] | [18] | [4] | [5] | [6] | [7] | [8] | [9] | [10] | [19] | [13] | [14] | [15] | [16]

Fc1ccccc1[C@@H](F)COC1CCC(Nc2ncnc3[nH]ncc23)CC1 (stereo not given in full)
active: [2] 24.5 µM | [11] 21.9 µM
inactive: [17] | [3] | [20] | [18] | [4] | [6] | [7] | [8] | [9] | [10] | [19] | [13] | [15]

CC(=O)Oc1ccc2c(c1)CC[C@@H]1[C@@H]2CC[C@]2(C)[C@@H](O)CC[C@@H]12
active: [2] 16.9 µM
inactive: [17] | [3] | [18] | [6] | [8] | [10] | [19] | [13] | [14] | [15] | [16]

Nc1nc(Cl)nc2c1ncn2[C@@H]1O[C@H](CO)[C@@H](O)[C@@H]1F
inactive: [17] | [3] | [4] | [6] | [7] | [8] | [9] | [10] | [19] | [12] | [13] | [14] | [15] | [16]
active: [2] 4.25 µM | [11] 4.77 µM

CCC(Cc1ccccc1)(C(=O)c1ccc(N2CCOCC2)cc1)N(C)C (stereo not given)
inactive: [17] | [20] | [18] | [4] | [5] | [6] | [7] | [8] | [9] | [10] | [19] | [13] | [14] | [15] | [16]

CC1=C(C=O)C(C)(C)CCC1
inactive: [17] | [20] | [18] | [4] | [8] | [9] | [10] | [19] | [14] | [15] | [16]

C(=C\c1ccccc1)/CN1CCN(C(c2ccccc2)c2ccccc2)CC1
inactive: [17] | [3] | [20] | [18] | [4] | [6] | [7] | [8] | [9] | [10] | [19] | [12] | [13] | [14] | [15] | [16]
